The panel holds about 83,000 compounds, 20% with a hit somewhere; the sample as a whole holds those more often.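 Growth was measured after 48 h exposure to one concentration of compound in 96-well plates. Values under 10 count as active.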 Values without a mark were called inactive. Active and inactive are the calls of the source.
system: U251 CNS; assay: NCI-60 one-dose screen, 48 h (100 = growth as untreated, 0 = no growth, -100 = all killed); details: 10 µM unless noted

Row | Compound | growth
1 | COc1ccc(Cn2cc3c(c2-c2cc(OC)c(OC)c(OC)c2)CCc2c(CN4CCCC4)noc2-3)cc1 | 22.4%
2 | CC1=N[C@@H]2CN(C(=O)OC(C)(C)C)C[C@@H]2n2c1cc1ccccc1c2=O | 106%
3 | COc1cc(OC)cc(C(=O)Nc2cccc(C#Cc3cccc4[nH]nc(N)c34)c2)c1 | 22.5%
4 | COc1ccccc1-n1cc(C#N)c(N)c1C(=O)c1ccc(Br)cc1 | 66.8%
5 | CS(=O)(=O)Nc1cc(-c2ccc3ncc(C#N)c(NCc4cccc(F)c4)c3c2)cnc1Cl | 10.3%
6 | CC[C@H](CO)Nc1ccc2ncc(C#Cc3cncc(C(=O)Nc4ccc(CN5CCN(C)CC5)c(C(F)(F)F)c4)c3)n2n1 | -85.3% (active)
7 | COc1cc(-c2nc(SCCC(C)C)nc(NNC(=O)c3ccncc3)c2C#N)cc(OC)c1OC | 79.7%
8 | CCCCCc1ccc(S(=O)(=O)Nc2cc(-c3csc(NC(=O)CN4CCN(CCO)CC4)n3)ccc2OC)cc1 | 2.41% (active)
9 | CCCn1cnc2c(c1=N)C(c1ccc(OC)cc1)c1sc3c(CC)cccc3c1O2 (configuration not stated) | 20.5%
10 | C#Cc1ccc(C(=O)NCc2ccc(/C=C/C(=O)c3nccn3C)cc2)cc1 | 17.3%

system: PC-3 prostate; assay: as above; details: 10 µM unless noted

Row | Compound | growth
11 | NS(=O)(=O)c1ccc(Nc2nc(N/N=C/c3c[nH]c4ccccc34)nc(Nc3ccccc3)n2)cc1 | 26%
12 | CCc1cccc2c3c(sc12)C(c1ccc(OC)cc1)C(C#N)=C(/N=C/c1ccc(Cl)cc1)O3 (configuration not stated) | 21.1%
13 | Cn1ccnc1C(=O)/C=C/c1ccc(CNC(=O)c2ccc(F)cc2)cc1 | 23.5%
14 | N#Cc1cccc(NC(=O)c2cc(-c3ccc(F)cc3F)ccc2O)c1 | 9.28% (active)
15 | O=S(=O)(NCCCNc1nccc(-c2[nH]c(-c3ccccc3)nc2-c2ccc(Cl)c(O)c2)n1)c1cccc2ccccc12 | 26.2%
16 | CC1(C)[C@@H](O)CC[C@]2(C)[C@H]3CC[C@@H]4[C@H]5[C@H](C(=O)/C=C\c6ccncc6)CC[C@]5(O)CC[C@@]4(C)[C@]3(C)CC[C@@H]12 | 67.5%
17 | CS(=O)(=O)Nc1cc(-c2ccc3ncc(C#N)c(N[C@H](CO)c4ccccc4)c3c2)cnc1Cl | 32.7%
18 | O=C(CSc1nc2ccccc2c(=O)n1-c1ccccc1)Nc1ccc(-c2nc3ccc([N+](=O)[O-])cc3[nH]2)cc1 | 69.7%
19 | Oc1cccc2ccc(-c3nnc(SCc4ccc(O)c5ncccc45)n3-c3ccccc3)nc12 | 12.4%
20 | C=CCn1c(SCC(=O)Nc2ccc(C(=O)/C=C/c3ccc(C)cc3)cc2)nnc1-c1c[nH]c2ccccc12 | 66.5%
21 | C[C@@H](Nc1c(C#N)cnc2ccc(-c3cnc(Cl)c(NS(C)(=O)=O)c3)cc12)c1ccccc1 | 5.67% (active)
22 | CCN(CC)c1ccc(NC2=C(Cl)C(=O)c3nc(C)ccc3C2=O)cc1 | 74.2%
23 | C#Cc1nc(C(=O)NCCC(=O)Nc2ccc(NC(=O)c3ccc(/C=C/C(=O)c4nccn4C)cc3)cc2)cs1 | 42.5%
24 | CCN(CC)CCn1c2ccc(O)cc2c2sc3cc(OC)ccc3c(=O)c21 | 30.5%
25 | CC1(C)CC[C@]2(C(=O)N3CCOCC3)CC[C@]3(C)C(=CC[C@@H]4[C@@]5(C)C/C(=C/c6ccccn6)C(=O)C(C)(C)[C@@H]5CC[C@]43C)[C@@H]2C1 | 20.9%
26 | Cc1nc(-c2ccccc2O)ccc1C(=O)N=Nc1c(O)[nH]c2ccc(Br)cc12 | 88.2%
27 | O=C(CCn1c[n+](CC(=O)c2ccc(-c3ccccc3)cc2)c2ccccc21)Nc1cccc2cccnc12 | 30.9%
28 | COC(=O)c1[nH]nc2c1C1(C(=O)c3cccc4cccc1c34)C(C#N)=C(N)O2 (configuration not stated) | 83.9%
29 | N=c1c2cc(-c3ccccc3)oc2ncn1/N=C/c1ccc(Cl)cc1 | 82.2%
30 | Cc1ccc(-n2c(/C=C3\C(=O)Nc4ccccc43)ccc2CO)cc1 | 66.5%
31 | CC(=O)N(C)C1CCc2c(sc(NC(=O)c3ccc(C(C)(C)C)cc3)c2C(N)=O)C1 (configuration not stated) | 45.9%
32 | CC1(C)[C@@H](O)CC[C@]2(C)[C@H]3CC[C@@H]4[C@H]5[C@H](C(=O)/C=C\c6ccc([N+](=O)[O-])cc6)CC[C@]5(O)CC[C@@]4(C)[C@]3(C)CC[C@@H]12 | 47.9%

Reference: PubChem BioAssay (NCI)
